Most compounds without a hit are left out; they make up all but 3.6% or so of the library.
Pf apPOL block: Pf-apPOL DNA polymerase inhibition | Recombinant Pf-apPOL, molecular beacon fluorescence, 1.5 h | 210,000 tested, 0.25% active | inhibition, % at 10 µM | AID 1794808
mHTT CaM bind: disrupts binding of mutant huntingtin to calmodulin | AlphaScreen His-mHTT/GST-CaM binding, luminescence | inhibition, % at 15 µM | P42858 | 190,000 tested, 3.6% active | AID 1671202
Each line names hits and unclear results; the compound was inactive in the other large screens; ! = not confirmed by another sample. No stated cut-off is given here; in the data, active means inhibition above about 50%; inactive means the rest.

O=C1/C(=C/c2cccs2)CC/C1=C\c1cccs1	none
COc1ccc(Cl)cc1NC(=O)N1CCN(CCc2ccccc2)CC1	none (no result: mHTT CaM bind)
CCCn1cc(C2=CCN(C(=O)NCc3ccccc3)CC2)c2cccnc21	none
O=C(c1ccccc1F)N1CCN(C2=NN=C(c3ccccc3)CS2)CC1	mHTT CaM bind 92
O=C(C1CC1)N1CCCC(c2ccnc(Nc3cccc(F)c3)n2)C1 (configuration not stated)	none
COc1ccc(N2CCN(C(=O)CSc3nc4ccc(OC)cc4[nH]3)CC2)cc1	none
CCN1c2cc(Cl)ccc2C(=O)NC12CCN(C(=O)NCc1ccc(F)cc1)CC2	mHTT CaM bind 58
O=C(Nc1sc2c(c1C(=O)Nc1ccc(Br)cc1)CCCCC2)c1cccnc1	none
CC(C)C(=O)NC(c1ccc2c(c1)OCO2)c1cc(Cl)c2cccnc2c1O (configuration not stated)	mHTT CaM bind 62.0
CC1CCCN(CC2CCN(S(=O)(=O)c3ccc(C(C)(C)C)cc3)CC2)C1 (configuration not stated)	none
CCC(=O)Nc1c(-c2cccc(F)c2)nc2cc(C)ccn12	none
CC(=O)Nc1cccc2c(C(=O)NC(C)c3ccc(C)cc3C)ccnc12 (configuration not stated)	none
COc1ccc(OC)c(Nc2nc(Cl)nc(Nc3cc(OC)ccc3OC)n2)c1	mHTT CaM bind 53
COCC(=O)N1CCC(c2nncn2Cc2ccccc2)CC1	none
CCOc1ccccc1NC(NC(=O)c1ccco1)C(=O)c1ccc(Cl)cc1 (configuration not stated)	none
COc1nccnc1N1CCC(N(C)C(=O)c2ccc(C#N)cc2)C1 (configuration not stated)	none
Fc1ccc(NC/C=C/c2ccco2)cc1Cl	mHTT CaM bind 91
O=C(O)C1C2CC3C1C(=O)Oc1ccccc1C1c4sc(=O)[nH]c4SC2C13 (configuration not stated)	none
CCc1ccc(S(=O)(=O)Nc2ccc(Cl)cn2)cc1	none
O=C(c1ccccc1Cl)c1coc2ccc(Cl)cc2c1=O	mHTT CaM bind 98
O=c1[nH]c(/C=C/c2cccc(Br)c2)nc(O)c1[N+](=O)[O-]	none
COc1cccc(C2CC(c3ccc(Cl)cc3Cl)n3nc(N)nc3N2)c1 (configuration not stated)	mHTT CaM bind 51.9
CN1CCN(C(CNC(=O)NCc2ccccc2)c2ccc3c(c2)CCCN3C)CC1 (configuration not stated)	none
CCN1c2cc(C)ccc2-n2cccc2C12CCN(C(=O)c1ccc3c(c1)OCO3)CC2	mHTT CaM bind 66
Ic1ccc(-c2csc(Nc3ccc4c(c3)OCO4)n2)cc1	mHTT CaM bind 62
Nc1cc(N)nc(SCC(=O)NCc2ccccc2)n1	none
NC(=O)c1cc(NC(=O)c2ccco2)ccc1N1CCCCC1	none
COc1ccccc1NC(=O)CN1CCC2(CC1)N=C(c1cccc(Cl)c1)C(=O)N2	mHTT CaM bind 97
CC(C)(C)C1CC=C2C(C#N)=C(N)C(C#N)(C#N)C(c3ccc(Cl)cc3)C2C1 (configuration not stated)	mHTT CaM bind 62.0
CC1CCCN(C(=O)c2ccc(-n3cc(CNC(=O)C4CC4)cn3)cc2)C1 (configuration not stated)	none
CCOc1ccc(CC(=O)N2CCN(c3cc(-c4ccc(C)cc4)ncn3)CC2)cc1	none
COc1ccc(C(=O)C[n+]2cc(Br)cc3ccccc32)cc1[N+](=O)[O-]	none
COc1ccccc1CNc1ccc2cn[nH]c2c1	none
COc1ccc(C2C(C(=O)c3ccco3)=C(O)C(=O)N2c2nnc(C)s2)cc1OC (configuration not stated)	none
CNC(=O)N1CCc2[nH]cnc2C1c1ccccn1 (configuration not stated)	mHTT CaM bind 94
CCOc1ccc(C=C2Oc3c(ccc(O)c3CN3CCN(CCO)CC3)C2=O)cc1	none
COc1ccc(-c2noc(Cc3cccs3)n2)cc1	none
CC(C)Oc1ccc(NC(=O)c2ccc([N+](=O)[O-])cc2Cl)cc1	none
O=C(C(Cc1ccccc1)N1C(=O)c2ccccc2C1=O)N1CCN(CCO)CC1 (configuration not stated)	none
CCCCC[C@@H](C)N1C[C@@H](COCc2ccccc2)Oc2cc(N3CC[C@H](O)C3)ccc2S1(=O)=O	mHTT CaM bind 90
c1ccc(C2Oc3ccccc3C3CC(c4cccs4)=NN32)cc1 (configuration not stated)	none
CC1=C(C(=O)Nc2ccc(Cl)cc2)C(c2cccc([N+](=O)[O-])c2)n2c(nc3ccccc32)N1 (configuration not stated)	mHTT CaM bind 72
COc1ccc(C(NC(C)=O)c2ccc3cccnc3c2O)cc1 (configuration not stated)	mHTT CaM bind 100
COc1cccc(C2CC(c3c(F)cccc3Cl)n3nnnc3N2)c1 (configuration not stated)	none
CCN(CC)C(=O)c1cc2c(n1C)CCN(Cc1ccc(F)cc1)C2	none
N=c1c2c(-c3ccccc3)c(-c3ccccc3)oc2ncn1CCO	none
CC1=CC(=O)C=C(C)C1=NC(=O)c1ccc([N+](=O)[O-])cc1	none
CCC(C)NC(=O)c1cn(-c2cccc(Cl)c2)nn1 (configuration not stated)	none
O=C(Nc1nnc(-c2ccco2)o1)c1ccc([N+](=O)[O-])cc1	none
Cc1cc2ncn(CC(O)COc3c(C)cccc3C)c2cc1C (configuration not stated)	none
CCN(CC)C(=O)CSc1nc2n[nH]c(C)c2c(=N)n1-c1ccc(Oc2ccccc2)cc1	none
CC(C)Cn1cnc2c(-c3ccc(F)cc3)csc2c1=O	none
COCCNC(=O)COc1cccc2c1CCNC2=O	none
COc1ccccc1C(CC(=O)N1CCCC1)c1ccc2c(c1)OCO2 (configuration not stated)	none
Cc1ccc(NC(=O)N2CCn3c(C)ccc3C2C(C)C)cc1F (configuration not stated)	none
CC(=O)NC(c1ccc(C(C)C)cc1)c1cc(Cl)c2cccnc2c1O (configuration not stated)	mHTT CaM bind 100.0
Fc1ccc(CCNC2CCN(Cc3ccccc3)CC2)cc1	none
CC(C)(C)c1csc(-c2ccc(C=C(C#N)S(=O)(=O)c3cccc(Cl)c3)cc2)n1	none (no result: mHTT CaM bind)
Cc1nc2ccccc2n1CC(O)COc1ccccc1Cl (configuration not stated)	mHTT CaM bind 57.9
COc1ccccc1C1CC(c2ccc(Cl)cc2Cl)Nc2nc(N)nn21 (configuration not stated)	mHTT CaM bind 57
Oc1ccc(CNc2ccc3cn[nH]c3c2)cc1	none
O=C1C(=O)N(Cc2ccc(Cl)cc2)c2ccc(Cl)cc21	mHTT CaM bind 78!
O=C(CNC1=NCCC1)c1ccc(Br)cc1	none
Cc1[nH]c2ccccc2c1SCCNC(=O)c1ccc(Br)cc1	none
N#Cc1c(N2C(=O)CC(Sc3ncccc3C(=O)O)C2=O)sc2c1CCCC2 (configuration not stated)	none
Cc1noc(C)c1-n1sc(=O)n(-c2ccc(F)cc2)c1=O	Pf apPOL block 73 (no result: mHTT CaM bind)
O=C(Cc1ccc(F)cc1)Nc1cnc(-c2cccnc2)nc1	none
O=C(Nc1nnc(COc2ccccc2)o1)c1ccccn1	none
COc1ccc(Cl)cc1NC(=O)c1c(NCc2ccncc2)sc2c1CCCC2	mHTT CaM bind 79.0
CCN(CC)c1ccc(C2Nc3ccc4ncccc4c3C3=C2C(=O)CC(C)(C)C3)cc1 (configuration not stated)	mHTT CaM bind 62
